The panel holds about 79,000 compounds, 15% with a hit somewhere; the sample as a whole holds those more often. Values without a mark were called inactive. Activity calls are given as the source filed them. Cut-off read from the data, not from the text of the source: active = growth inhibition above about 70%; inactive = the rest.
Experiments:
[1] = NCI Yeast Anticancer Drug Screen. Data for the sgs1 mgt1 strain (AID 161);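 note: 0% = growth of cultures given vehicle only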; details: S. cerevisiae sgs1 mgt1 strain, hits give high values
Method in brief: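 Compounds are added to genetically altered yeast, and growth is compared with cultures given vehicle alone to give percent inhibition.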

[2] = NCI Yeast Anticancer Drug Screen. Data for the CLN2oe strain (AID 163);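 note: 0% = growth of vehicle-only control cultures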; details: S. cerevisiae CLN2oe strain, hits give high values
Method in brief: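 Compounds are applied to yeast harbouring a defined cell-cycle control change; reduced growth compared with vehicle-treated controls gives the value.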

[3] = NCI Yeast Anticancer Drug Screen. Data for the cln2 rad14 strain (AID 165);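 note: 0% = growth equal to vehicle treated cultures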; details: S. cerevisiae cln2 rad14 strain, hits give high values
Method in brief: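 Readout is yeast growth inhibition versus vehicle-treated controls, using a strain with cln2 and rad14 alterations exposed to compound.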

[4] = NCI Yeast Anticancer Drug Screen. Data for the bub3 strain (AID 167); details: S. cerevisiae bub3 mutant strain, hits give high values
Method in brief: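 Growth of a checkpoint-deficient yeast mutant is measured after compound exposure. Values represent inhibition relative to vehicle.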

[5] = NCI Yeast Anticancer Drug Screen. Data for the wt2 strain (AID 169);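 note: 0% = growth of vehicle-treated yeast cultures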; details: S. cerevisiae wt2 strain growth inhibition, hits give high values
Method in brief: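 Against vehicle-treated controls, the growth of yeast exposed to each compound was compared, and the inhibition was recorded.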

[6] = NCI Yeast Anticancer Drug Screen. Data for the mlh1 strain (AID 171);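 note: 0% = growth of vehicle-treated control cultures of the same strain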; details: S. cerevisiae mlh1 strain growth inhibition, hits give high values
Method in brief: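 Measured: yeast growth. Reference: vehicle-treated controls. Organism: strain with a defined alteration affecting DNA damage repair or cell cycle control, treated with compound.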

[7] = NCI Yeast Anticancer Drug Screen. Data for the sgs1 strain (AID 173);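 note: 0% = growth of vehicle-only control cultures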; details: S. cerevisiae sgs1 mutant, hits give high values
Method in brief: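 Each compound was added to cultures of the altered yeast strain. Growth was recorded, and inhibition was derived by comparison with vehicle controls.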

[8] = NCI Yeast Anticancer Drug Screen. Data for the mlh1 rad18 strain (AID 175); details: S. cerevisiae mlh1 rad18 strain growth inhibition, hits give high values
Method in brief: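 Genetically defined yeast (DNA repair-deficient) exposed to compounds; growth inhibition determined relative to vehicle.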

[9] = NCI Yeast Anticancer Drug Screen. Data for the rad18 strain (AID 177); details: S. cerevisiae rad18 mutant growth inhibition, hits give high values
Method in brief: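 Vehicle-treated cultures served as the baseline for scoring compound-induced growth inhibition in DNA-repair-mutant yeast.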

[10] = at 5.0 µM (retest, dose inferred, filed as 0.5)
[11] = at 50.0 µM (retest, dose inferred, filed as 5.0)

For `Cc1nc2ccc(N=NN(C)C)cc2[nH]1`, the growth inhibition [1, 10] was -6%, the growth inhibition [1, 11] was 7% and the growth inhibition ([1]; at 50.0 µM) was 88.8% (active). The growth inhibition ([2]; at 1.2 µM) was 8%, the growth inhibition ([2]; at 3.7 µM) was 1% and the growth inhibition ([2]; at 11.0 µM) was 30%. The growth inhibition ([2]; at 33.0 µM) was 96% (active), the growth inhibition ([2]; at 100.0 µM) was 96% (active) and the growth inhibition [3, 10] was 8%. The growth inhibition [3, 11] was 35%, the growth inhibition ([3]; at 50.0 µM) was 87.5% (active) and the growth inhibition ([4]; at 1.2 µM) was -6%. For the same molecule, the growth inhibition ([4]; at 3.7 µM) was -5%, the growth inhibition [4, 10] was -19% and the growth inhibition ([4]; at 11.0 µM) was -2%. The growth inhibition ([4]; at 33.0 µM) was 97% (active), the growth inhibition [4, 11] was 98% (active) and the growth inhibition ([4]; at 50.0 µM) was 87.8% (active). For the same molecule, the growth inhibition ([4]; at 100.0 µM) was 98% (active), the growth inhibition ([5]; at 1.2 µM) was -15% and the growth inhibition ([5]; at 3.7 µM) was 4%. For the same molecule, the growth inhibition ([5]; at 11.0 µM) was 6%, the growth inhibition ([5]; at 33.0 µM) was 98% (active) and the growth inhibition ([5]; at 100.0 µM) was 98% (active). The growth inhibition ([6]; at 1.2 µM) was 2%, the growth inhibition ([6]; at 3.7 µM) was 3% and the growth inhibition ([6]; at 11.0 µM) was 15%. The growth inhibition ([6]; at 33.0 µM) was 99% (active), the growth inhibition ([6]; at 100.0 µM) was 99% (active) and the growth inhibition ([7]; at 1.2 µM) was 27%. For the same molecule, the growth inhibition ([7]; at 3.7 µM) was 39%, the growth inhibition ([7]; at 11.0 µM) was 40% and the growth inhibition ([7]; at 33.0 µM) was 49%. For the same molecule, the growth inhibition ([7]; at 100.0 µM) was 99% (active), the growth inhibition [8, 10] was -7% and the growth inhibition [8, 11] was 98% (active). The growth inhibition ([8]; at 50.0 µM) was 89% (active), the growth inhibition ([9]; at 1.2 µM) was 18% and the growth inhibition ([9]; at 3.7 µM) was 23%. For the same molecule, the growth inhibition ([9]; at 11.0 µM) was 26%, the growth inhibition ([9]; at 33.0 µM) was 77% (active) and the growth inhibition ([9]; at 100.0 µM) was 98% (active).

Source: PubChem BioAssay (NCI)
